Unmarked numbers belong to inactive results. A call without a number means that no potency is given here. Calls of active or inactive are those of the source. Unless noted, calls follow the shape of the dose curve; as a rule, active = well fitted curve in the direction sought with a large enough effect in the repeat runs; inconclusive = weak or mixed curves; inactive = no such curve, though single readings can be large; an effect the other way counts as inactive or inconclusive.
Assays:
[1] = qHTS assay to identify small molecule antagonists of the thyroid receptor (TR) signaling pathway - cell viability counter screen (AID 743064); also: nearly all actives have a fitted effect of over 50% in size; also: potency is read from the fitted curve at half-maximal effect
Method in brief: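 Fluorescence from CellTiter-Fluor, added after 23.5 h exposure at 37 °C, reported viability of GH3.TRE-Luc cells co-treated with compound and 1 nM T3. Measured in the same wells as the luciferase TR readout.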

[2] = qHTS assay to identify small molecule antagonists of the thyroid receptor (TR) signaling pathway (AID 743065); also: nearly all actives have a fitted effect of over 55% in size; also: potency is read from the fitted curve at half-maximal effect
Method in brief: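 Antagonism measured as loss of luciferase signal in GH3 cells stably carrying a TRE-luciferase reporter, co-treated with compound and T3 (1 nM final) for 23.5 h at 37 C. Viability was read in the same well by CellTiter-Fluor.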

[3] = tested on: thyroid hormone receptor (rat, GH3 cells); assay: qHTS assay to identify small molecule agonists of the thyroid receptor (TR) signaling pathway (AID 743066; calls by dose curve)
[4] = target: Estrogen receptor (Homo sapiens) (UniProt P03372); assay: qHTS assay to identify small molecule antagonists of the estrogen receptor alpha (ER-alpha) signaling pathway (AID 743069; active = well fitted curve in the direction sought with a large enough effect in the signal ratio in the repeat runs, not every such curve was filed as active; inconclusive = weak or mixed curves, or effect the other way; inactive = no such curve, though single readings can be large or run the other way; the % refers to the signal ratio; also: potency is read from the fitted curve at half-maximal effect)
Estrogen receptor (Homo sapiens), sequence (P03372 whole entry, looked up): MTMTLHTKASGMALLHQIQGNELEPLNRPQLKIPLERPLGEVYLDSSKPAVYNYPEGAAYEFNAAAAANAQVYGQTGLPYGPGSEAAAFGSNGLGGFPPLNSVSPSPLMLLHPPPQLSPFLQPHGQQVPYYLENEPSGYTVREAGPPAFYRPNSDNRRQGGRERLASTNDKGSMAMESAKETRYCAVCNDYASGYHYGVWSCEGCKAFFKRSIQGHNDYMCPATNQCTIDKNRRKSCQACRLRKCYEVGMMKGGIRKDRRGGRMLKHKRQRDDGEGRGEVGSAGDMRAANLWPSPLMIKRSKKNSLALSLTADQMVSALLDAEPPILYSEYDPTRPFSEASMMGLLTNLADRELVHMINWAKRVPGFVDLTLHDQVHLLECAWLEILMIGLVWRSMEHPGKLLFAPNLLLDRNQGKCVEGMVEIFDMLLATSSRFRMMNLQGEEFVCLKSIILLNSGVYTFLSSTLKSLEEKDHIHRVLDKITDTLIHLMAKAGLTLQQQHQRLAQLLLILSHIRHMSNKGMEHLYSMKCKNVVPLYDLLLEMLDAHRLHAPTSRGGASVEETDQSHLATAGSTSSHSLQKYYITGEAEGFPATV
Method in brief: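 Compound effects are measured against 17beta-estradiol stimulation in HEK293 cells with a UAS-controlled beta-lactamase reporter for ER-alpha. Exposure lasts 18 hr at 37C; LiveBLAzer B/G FRET substrate follows for 2 hr at room temperature.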

[5] = qHTS assay to identify small molecule antagonists of the estrogen receptor alpha (ER-alpha) signaling pathway - cell viability counter screen (AID 743074; calls by dose curve;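 also: HEK293 cells carrying ER-alpha-UAS-bla reporter stimulated with 17beta-estradiol; nearly all actives have a fitted effect of over 45% in size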)
[6] = target: Estrogen receptor (Homo sapiens) (UniProt P03372); assay: qHTS assay to identify small molecule agonists of the estrogen receptor alpha (ER-alpha) signaling pathway (AID 743075; calls by dose curve)
[7] = target: Estrogen receptor (Homo sapiens) (UniProt P03372); assay: qHTS assay to identify small molecule agonists of the estrogen receptor alpha (ER-alpha) signaling pathway using the BG1 cell line (AID 743079); details: BG1Luc4E2 cells, ERE-luciferase agonist, 22 h; activation: at 70.3 µM (top of the series); also: nearly all actives have a fitted effect of over 20% in size
[8] = qHTS assay to identify small molecule antagonists of the estrogen receptor alpha (ER-alpha) signaling pathway using the BG1 cell line (AID 743080; calls by dose curve;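 also: BG1 cells stimulated with 17beta-estradiol alongside compound; nearly all actives have a fitted effect of over 25% in size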)
Method in brief: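 Quantitative HTS on the Tox21 10K library: BG1 cells with endogenous ER-alpha and ERE-luciferase reporter, 17beta-estradiol stimulation, 21.5 h compound exposure, luminescence endpoint with parallel fluorescence cytotoxicity counter-read.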

[9] = qHTS assay to identify small molecule antagonists of the estrogen receptor alpha (ER-alpha) signaling pathway using the BG1 cell line - cell viability counter screen (AID 743081);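 also: compound given together with 17beta-estradiol as the ER stimulus; nearly all actives have a fitted effect of over 45% in size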
Aromatase (Homo sapiens) = Aromatase (Homo sapiens) (UniProt P11511); assay: qHTS assay to identify aromatase inhibitors (AID 743083); also: nearly all actives have a fitted effect of over 55% in size
Aromatase (Homo sapiens), sequence (P11511 whole entry, looked up): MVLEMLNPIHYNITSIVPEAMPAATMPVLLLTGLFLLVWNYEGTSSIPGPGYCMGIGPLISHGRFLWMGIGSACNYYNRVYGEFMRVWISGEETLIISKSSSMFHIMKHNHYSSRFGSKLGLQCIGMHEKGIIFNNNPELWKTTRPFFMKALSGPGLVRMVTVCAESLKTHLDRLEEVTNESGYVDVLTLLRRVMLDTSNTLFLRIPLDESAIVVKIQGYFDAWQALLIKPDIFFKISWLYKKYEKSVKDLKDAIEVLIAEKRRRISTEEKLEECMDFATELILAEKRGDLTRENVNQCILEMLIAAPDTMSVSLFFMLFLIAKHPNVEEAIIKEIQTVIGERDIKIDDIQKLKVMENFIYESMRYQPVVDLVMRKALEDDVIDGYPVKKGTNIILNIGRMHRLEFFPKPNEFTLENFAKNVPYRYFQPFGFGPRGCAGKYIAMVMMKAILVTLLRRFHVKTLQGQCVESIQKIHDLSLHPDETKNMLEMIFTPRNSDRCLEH

[10] = qHTS assay to identify aromatase inhibitors - cell viability counter screen (AID 743084);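 also: cells stimulated with testosterone during compound exposure; nearly all actives have a fitted effect of over 55% in size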; also: potency is read from the fitted curve at half-maximal effect
[11] = qHTS assay to identify small molecule that activate the aryl hydrocarbon receptor (AhR) signaling pathway - cell viability counter screen (AID 743086); also: nearly all actives have a fitted effect of over 45% in size; also: potency is read from the fitted curve at half-maximal effect
Method in brief: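 Cytotoxicity counter screen: CellTiter-Fluor signal (30 min, 37 C) in 4000 HepG2 cells/well carrying the DRE-luciferase reporter, following 24 h compound exposure at 37 C.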

[12] = target: Peroxisome proliferator-activated receptor gamma (Homo sapiens) (UniProt P37231); assay: qHTS assay to identify small molecule agonists of the peroxisome proliferator-activated receptor gamma (PPARg) signaling pathway (AID 743094; active = well fitted activation curve with a large enough effect in the signal ratio in the repeat runs, not every such curve was filed as active; inconclusive = weak or mixed curves, or effect the other way; inactive = no such curve, though single readings can be large or run the other way; the % refers to the signal ratio)
Peroxisome proliferator-activated receptor gamma (Homo sapiens), sequence (P37231 whole entry, looked up): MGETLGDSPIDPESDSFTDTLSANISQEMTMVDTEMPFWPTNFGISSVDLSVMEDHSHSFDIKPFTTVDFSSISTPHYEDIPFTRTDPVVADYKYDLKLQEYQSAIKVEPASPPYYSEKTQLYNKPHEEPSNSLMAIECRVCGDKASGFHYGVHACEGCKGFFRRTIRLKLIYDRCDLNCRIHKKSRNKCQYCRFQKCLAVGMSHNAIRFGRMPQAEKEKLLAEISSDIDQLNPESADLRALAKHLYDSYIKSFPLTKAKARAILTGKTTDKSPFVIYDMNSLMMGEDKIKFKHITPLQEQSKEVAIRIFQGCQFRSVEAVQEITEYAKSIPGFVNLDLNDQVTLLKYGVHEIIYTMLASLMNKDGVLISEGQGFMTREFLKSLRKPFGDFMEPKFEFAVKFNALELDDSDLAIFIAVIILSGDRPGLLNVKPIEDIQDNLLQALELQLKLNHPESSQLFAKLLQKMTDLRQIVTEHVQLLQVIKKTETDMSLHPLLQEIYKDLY
Method in brief: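 GeneBLAzer PPARg UAS-bla HEK293H cells were plated, rested 5 h, then exposed to compounds for 17 h at 37C. Beta-lactamase activity was read by LiveBLAzer B/G FRET substrate fluorescence after 1 h at room temperature.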

[13] = qHTS assay to identify small molecule phospholipidosis (PLD) inducers (AID 1259344; active = well fitted curve in the direction sought with a large enough effect; inconclusive = small, poorly fitted or top-dose-only effect, or another doubt; inactive = no such curve, though single readings can be large; an effect the other way counts as inactive or inconclusive)
Method in brief: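 Fluorescent phospholipid staining (LipidTOX Red) measured by automated microscopy in fixed HepG2 cells after 24 h treatment; nuclei counterstained with Hoechst 33342; amiodarone as reference inducer.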

[14] = target: Nuclear receptor subfamily 1 group I member 2 (Rattus norvegicus) (UniProt Q9R1A7); assay: Rat pregnane X receptor (rPXR) activation by small molecules, qHTS assay (AID 1346983); details: rPXR luciferase reporter cells, One-Glo luminescence, 24 h; max activation: hits give high values; also: nearly all actives have a fitted effect of over 20% in size; also: potency is read from the fitted curve at half-maximal effect
Nuclear receptor subfamily 1 group I member 2 (Rattus norvegicus), sequence (Q9R1A7 whole entry, looked up): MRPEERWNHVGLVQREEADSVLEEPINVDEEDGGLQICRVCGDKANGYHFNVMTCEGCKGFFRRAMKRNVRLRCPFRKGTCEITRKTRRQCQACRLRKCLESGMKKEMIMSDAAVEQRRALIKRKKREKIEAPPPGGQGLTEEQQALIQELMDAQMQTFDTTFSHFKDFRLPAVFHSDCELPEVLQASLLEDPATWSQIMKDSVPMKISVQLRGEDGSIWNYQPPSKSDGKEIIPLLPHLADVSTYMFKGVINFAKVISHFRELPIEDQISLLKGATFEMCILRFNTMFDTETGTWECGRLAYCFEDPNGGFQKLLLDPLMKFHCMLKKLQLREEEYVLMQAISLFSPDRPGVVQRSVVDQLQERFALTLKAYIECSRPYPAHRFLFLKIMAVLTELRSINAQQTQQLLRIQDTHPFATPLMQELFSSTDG
Method in brief: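 Luminescent readout (One-Glo luciferase, 30 min room temperature) followed 24 hr compound treatment at 37 C of rPXR cells plated 2,000 per well and preincubated 5hr; qHTS format with compounds delivered in DMSO.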

[15] = target: Nuclear receptor subfamily 1 group I member 2 (Homo sapiens) (UniProt O75469); assay: CYP3A4 induction through human pregnane X receptor (PXR) by small molecules, qHTS assay (AID 1346984); also: nearly all actives have a fitted effect of over 40% in size; also: potency is read from the fitted curve at half-maximal effect
Method in brief: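 DPX-2 HepG2 cells carrying a PXR response element and CYP3A4-promoter luciferase construct, treated with compounds 24 hr at 37C. Then P450-Glo CYP3A4 Luciferin-IPA substrate (3uM final) for 3 hr at 37C, One-Glo added, luminescence read.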

[16] = target: Aryl hydrocarbon receptor (Homo sapiens) (UniProt P35869); assay: qHTS assay to identify small molecule that activate the aryl hydrocarbon receptor (AhR) signaling pathway (AID 743085); also: nearly all actives have a fitted effect of over 15% in size; also: potency is read from the fitted curve at half-maximal effect;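 as to activation: HG2L7.5c1 human HepG2 liver cells with stably integrated DRE-driven firefly reporter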
Aryl hydrocarbon receptor (Homo sapiens), sequence (P35869 whole entry, looked up): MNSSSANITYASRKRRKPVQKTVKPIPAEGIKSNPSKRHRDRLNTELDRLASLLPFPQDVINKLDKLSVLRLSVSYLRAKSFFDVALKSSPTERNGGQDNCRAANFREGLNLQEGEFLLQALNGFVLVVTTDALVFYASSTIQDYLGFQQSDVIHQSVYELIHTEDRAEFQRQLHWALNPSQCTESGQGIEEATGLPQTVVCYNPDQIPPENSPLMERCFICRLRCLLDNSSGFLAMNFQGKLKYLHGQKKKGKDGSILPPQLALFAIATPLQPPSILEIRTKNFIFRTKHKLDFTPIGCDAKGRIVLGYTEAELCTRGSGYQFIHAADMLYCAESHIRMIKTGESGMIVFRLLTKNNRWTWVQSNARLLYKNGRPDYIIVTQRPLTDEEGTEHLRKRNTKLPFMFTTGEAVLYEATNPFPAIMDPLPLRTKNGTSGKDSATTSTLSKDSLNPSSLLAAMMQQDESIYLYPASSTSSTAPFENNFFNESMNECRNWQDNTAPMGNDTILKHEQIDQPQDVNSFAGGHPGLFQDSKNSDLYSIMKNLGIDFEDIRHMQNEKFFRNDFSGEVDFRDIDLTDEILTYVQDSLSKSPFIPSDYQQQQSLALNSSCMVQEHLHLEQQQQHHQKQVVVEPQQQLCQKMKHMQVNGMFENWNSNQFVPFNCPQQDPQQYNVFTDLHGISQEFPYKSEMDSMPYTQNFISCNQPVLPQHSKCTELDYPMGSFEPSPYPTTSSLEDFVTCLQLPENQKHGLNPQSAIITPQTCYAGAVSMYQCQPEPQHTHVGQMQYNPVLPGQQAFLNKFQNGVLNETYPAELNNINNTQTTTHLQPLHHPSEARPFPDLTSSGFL
Method in brief: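 Cell line HG2L7.5c1 (human hepatoma, 20× DRE-luc). Plated, 5 h 37C, compound/DMSO added, 24 h 37C. CellTiter-Fluor 30 min 37C → fluorescence; then ONE-Glo 30 min RT → luminescence.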

[17] = target: Nuclear receptor subfamily 1 group I member 2 (Homo sapiens) (UniProt O75469); assay: Human pregnane X receptor (PXR) activation by small molecules, qHTS assay (AID 1346985); also: nearly all actives have a fitted effect of over 40% in size
Method in brief: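 DPX-2 cells (HepG2 co-transfected with a PXR response element and a CYP3A4-promoter luciferase construct) were seeded at 2,000 per well, rested 5 hr at 37C, then exposed to DMSO-dissolved compounds for 24 hr. Activation was read as luciferase luminescence.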

| Structure (SMILES) | Potency [1] | Potency [2] | Potency [3] | Potency [4] | Potency [5] | Potency [6] | Potency [7] | Potency [8] | Potency [9] | Potency (Aromatase (Homo sapiens)) | Potency [10] | Potency [11] | Potency [12] | Potency [13] | max activation [14] [%] | Potency [15] | Potency [16] | Potency [17] | Potency [14] |
| --- | --- | --- | --- | --- | --- | --- | --- | --- | --- | --- | --- | --- | --- | --- | --- | --- | --- | --- | --- |
| O=C(CCCCCCCCCCCCC1CCCC1)Nc1ccc(S(=O)(=O)c2ccc(NC(=O)CCCCCCCCCCCCC3CCCC3)cc2)cc1 | inactive | inactive | inactive | inactive | inactive | inactive | inactive | inactive | inactive | inactive | inactive | inactive | inactive | inactive | -2.51 | inactive |  |  |  |
| C=C1CC[C@H](O)CC1=C/C=C1\CCC[C@]2(C)[C@@H]([C@H](C)CC[C@@H](O)C(C)(C)O)CC[C@@H]12 | 26.6 µM (active) | 16.8 µM (active) |  | 21.3 µM [inconclusive] (active) |  | inactive |  |  | inactive | inactive | inactive | inactive |  | inactive | 5.8 | inactive |  |  |  |
| CCC[C@@H]1C[C@@H](C(=O)N[C@@H]([C@H]2O[C@H](SC)[C@H](O)[C@@H](O)[C@H]2O)[C@H](C)Cl)N(C)C1 | inactive |  | inactive | inactive | inactive | inactive | inactive | inactive | inactive | inactive | inactive | inactive | inactive | inactive | 7.71 |  | inactive | inactive |  |
| CCC(=O)OCC(=O)[C@@]1(OC(=O)CC)[C@H](C)C[C@H]2[C@H]3[C@H]([C@@H](O)C[C@@]21C)[C@@]1(C)C=CC(=O)C=C1C[C@H]3Cl | inactive | inactive | inactive |  | inactive | inactive |  |  | inactive | inactive | inactive | inactive | inactive | inactive |  |  | inactive | inactive | 3.98 µM (active) |
| CN1CCN2c3ncccc3Cc3ccccc3C2C1 (configuration not stated) |  | 21.1 µM (active) | inactive |  | inactive |  |  |  | inactive |  |  | inactive |  | inactive | -0.13 | 15.8 µM (active) |  |  |  |
| CCOc1cc(-c2nccc3cc(OC)c(OC)cc23)cc(OCC)c1OCC | 29.8 µM (active) |  | inactive |  | inactive | inactive |  |  |  |  | 29.8 µM (active) | 21.1 µM (active) | inactive | inactive | 5.49 | inactive | 2.11 µM (active) |  |  |
| CCOC(=O)C1=C[C@@H](OC(CC)CC)[C@H](NC(C)=O)[C@@H](N)C1 | inactive | inactive | inactive |  | inactive |  |  |  |  | inactive | inactive | inactive | inactive | inactive | -4.38 |  | inactive |  |  |
